Compound activity (PubChem BioAssay)
CYP2C9 activ: human CYP2C9 activators, primary screen, biochemical, luminescence | AID 1024, 2008 | activation factor at 5 µM | recombinant CYP2C9, luciferin-H conversion; hits give high values; factor 1 = untreated enzyme, 0 = blocked | 96,000 tested, 1.4% active | Cytochrome P450 2C9 (Homo sapiens), P11712;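 active = activation factor of 2 or more for CYP2C9 at a 5 µM dose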
Target sequence (P11712 whole entry, looked up): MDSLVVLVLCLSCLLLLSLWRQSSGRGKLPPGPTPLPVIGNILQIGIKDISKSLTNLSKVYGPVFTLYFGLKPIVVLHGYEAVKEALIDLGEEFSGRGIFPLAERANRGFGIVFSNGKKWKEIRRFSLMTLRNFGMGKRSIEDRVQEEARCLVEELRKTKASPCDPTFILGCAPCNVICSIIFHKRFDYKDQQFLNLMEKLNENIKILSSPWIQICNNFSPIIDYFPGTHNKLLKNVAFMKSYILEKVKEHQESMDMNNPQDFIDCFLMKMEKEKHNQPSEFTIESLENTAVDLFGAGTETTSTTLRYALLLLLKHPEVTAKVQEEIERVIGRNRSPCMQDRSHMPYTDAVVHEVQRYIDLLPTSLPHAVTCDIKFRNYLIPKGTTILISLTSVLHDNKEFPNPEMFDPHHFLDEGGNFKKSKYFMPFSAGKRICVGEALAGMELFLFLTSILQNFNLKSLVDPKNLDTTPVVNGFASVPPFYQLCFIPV
E-sel TNF inh: E-selectin induction blockers in HUVEC – imaging, immunofluorescence, high content, primary screen | 120,000 tested, 0.71% active | AID 1246, 2008 | HUVEC TNFa-induced E-selectin immunofluorescence | inhibition, % at 2 µM;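 active = inhibition above the batch mean plus 3 SD, and confirmed as a hit on visual image review, cut at about 43% in these data; inconclusive = passes the inhibition cutoff but fails visual image review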
CYP2C19 act: human CYP2C19 activators, primary screen, biochemical, luminescence; Cytochrome P450 2C19 (Homo sapiens), P33261; recombinant CYP2C19, luciferin-H EGE luminescence; hits give high values; 0 = fully inhibited enzyme, 1 = untreated enzyme; activation factor at 5 µM; 96,000 tested, under 10 active; AID 1025, 2008;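 active = activation factor of at least 2 at 5 µM in the primary screen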
F-actin modifier: modifiers of F-actin cytoskeleton organization, primary screen, imaging, HUVEC, phalloidin staining, high-content imaging. HUVEC TNFa F-actin phalloidin imaging. inhibition, % at 2 µM. 91,000 tested, 0.18% active;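 active = inhibition above the batch mean plus 3 SD and confirmed as a hit by visual image inspection, cut at about 30% in these data, passing the limit was not always enough; inconclusive = above the inhibition threshold but rejected on visual inspection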
CYP2C9 inhib: blockers of cytochrome P450 2C9 activity – biochemical, luminescence, ADME assay, primary screen. CYP2C9 Supersomes, luciferin-H conversion. inhibition, % at 5 µM. 96,000 tested, 20% active. AID 777, 2007;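 active = blocking of liver enzyme CYP2C9 beyond about 50% at 5 µM, limit read from the data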
CYP2C19 inhib: blockers of cytochrome P450 2C19 activity – biochemical, luminescence, ADME assay, primary screen; P33261; CYP2C19 Supersomes, luciferin-H EGE luminescence, 30 min; inhibition, % at 5 µM; 96,000 tested, 21% active;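 active = CYP2C19 inhibition above a set limit at 5 µM in the primary screen, cut at about 50% in these data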
Numbers stand for hits; . = inactive; ? = inconclusive; / = no result shown; ! = not confirmed by another sample. Sampled rows, rich in hits. Any-hit rate of the full collection: about 22%.

SMILES	CYP2C9 activ	E-sel TNF inh	CYP2C19 act	F-actin modifier	CYP2C9 inhib	CYP2C19 inhib
Oc1ccc(/C=N/NP(=S)(c2ccccc2)c2ccccc2)cc1	.	.	.	.	86	79
O=C1NC(=S)NC(=O)C12C(c1ccc(F)cc1)NC(=S)NC2c1ccc(F)cc1 (stereo unspecified)	.	.	.	/	.	.
CCOc1cc(C2NCc3ccccc3-n3cccc32)ccc1O (stereo unspecified)	.	.	.	.	75	61
CCN(CC)C(=O)c1ccc(NC(=O)Cn2nc(C)c3ccccc3c2=O)cc1	.	.	.	/	.	66
CCC(C)NC(=O)c1c(N)n(CCCOC)c2nc3ccccc3nc12 (stereo unspecified)	.	.	.	.	88	69
CC(C)(C)OC(=O)c1c(N)n(Cc2ccco2)c2nc3ccccc3nc12	.	.	.	.	84	52
CCOc1ccc(Cc2c(O)[nH]c(=O)[nH]c2=O)cc1	.	.	.	.	.	.
COCCCn1c(N)c(C(=O)Nc2sc3c(c2C(=O)OC)CCCC3)c2nc3ccccc3nc21	.	/	.	.	.	.
COc1ccc(OP(=O)(Nc2ccccc2)Nc2ccccc2)cc1	.	.	.	.	69	83
O=C1CN=C(c2ccccc2)c2ccccc2N1Cc1ccc(C(F)(F)F)cc1	.	.	.	.	.	.
Cc1cccc(OCC(=O)N2CCN(Cc3ccncc3)CC2)c1	.	.	.	.	88	92
COCCCn1c(N)c(C(=O)OC(C)COC)c2nc3ccccc3nc21 (stereo unspecified)	.	/	.	/	59	.
CCOc1cccc(C2NCc3ccccc3-n3cccc32)c1O (stereo unspecified)	.	.	.	.	.	.
C[n+]1ccc(-c2ccncc2)cc1	.	.	.	.	.	.
CN(C)C(=S)SSC(=S)N(C)C	/	86	/	/	/	/
COc1ccc(CCNCc2ccccc2F)cc1OC	/	.	/	.	/	/
O=Cc1cn(Cc2ccccc2[N+](=O)[O-])c2ccccc12	/	.	/	/	/	/
CC(=O)c1c(C)n(CCCOC(C)C)c2ccc(O)cc12	.	.	.	.	55	62
CCCCn1c(O)c(C=NC2CC3CCC2(C)C3(C)C)c(=O)[nH]c1=O (stereo unspecified)	.	/	.	.	.	.
CO[C@H]1[C@@H](OC)CC(OC2OC(CO)C(O)C(O)C2O)/C(=C\C#N)[C@@H]1O (stereo partly specified)	/	.	/	/	/	/
CC(C)(C)NC(=O)NC(=O)CN1CC=C(c2ccccc2)CC1	/	.	/	/	/	/
C=CCn1c(O)c(C(C)=NCCCO)c(=O)[nH]c1=O	.	.	.	.	.	.
CCn1c(C)c(C(=O)O)c2cc(OC)ccc21	.	.	.	/	.	.
O=S(=O)(c1ccccc1)N1CN2CCN(C2)C1	.	/	.	.	.	.
CCCCCn1c(=O)c(C(=O)Nc2ccncc2)c(O)c2ccccc21	.	/	.	/	.	.
SMILES	CYP2C9 activ	E-sel TNF inh	CYP2C19 act	F-actin modifier	CYP2C9 inhib	CYP2C19 inhib
Cc1ccccc1-n1c(O)c(/C=N/N2CCOCC2)c(=O)[nH]c1=S	/	.	/	/	/	/
c1ccc(-c2[nH]c(-c3ccccc3)[n+](CC3CO3)c2-c2ccccc2)cc1 (stereo unspecified)	/	.	/	/	/	/
COP(=S)(OC)SCN1C(=O)c2ccccc2C1=O	.	.	.	.	71	98
CN(CCc1ccccc1)Cc1ccccc1[N+](=O)[O-]	.	.	.	.	76	91
CC1(C)CC(=O)C(C=NCCN2CCN(C(=O)Cc3ccc(Cl)cc3)CC2)=C(O)C1	.	.	.	.	63	90
O=c1[nH]c(O)c(/C=C2\C=NN=C2c2ccccc2)c(=O)[nH]1	.	.	.	.	.	.
CCC(C)NC(=O)c1c(N)n(CC2CCCO2)c2nc3ccccc3nc12 (stereo unspecified)	.	/	.	/	.	.
CCC(C)NC(=O)c1c(N)n(Cc2ccc3c(c2)OCO3)c2nc3ccccc3nc12 (stereo unspecified)	.	.	.	.	67	.
CC1(C)C2([N+](=O)[O-])CNCC1([N+](=O)[O-])CNC2	/	.	/	.	/	/
Cc1cccc(OCC(=O)N2CCN(Cc3ccc4c(c3)OCO4)CC2)c1	/	.	/	/	/	/
Cn1c(O)c(C=NCCN2CCN(C(=O)c3ccccc3)CC2)c(=O)n(C)c1=O	.	.	.	.	.	.
C=CCn1c(O)c(C(=O)CCCCCC)c(=O)[nH]c1=O	.	.	.	/	57	.
CCCCCCN=C(C)c1c(O)n(CCCC)c(=O)[nH]c1=O	.	.	.	.	66	55
CSc1ccc(CN2CCN(C(=O)COc3ccc(C)cc3)CC2)cc1	/	.	/	/	/	/
CCCCN1CCC(C#N)(Nc2ccccc2)CC1	.	/	.	.	.	71
COc1ccccc1N1C(=O)NC(=O)C2(Cc3cc(C)ccc3N(C)C2)C1=O (stereo unspecified)	.	.	.	.	68	.
COc1cc(/C=N/NC(=O)CN2CC(c3ccccc3)CC2=O)ccc1OC(=O)N(C)C (stereo unspecified)	.	.	.	.	.	.
CCOP1(=S)Oc2cc3c(cc2C(C(=O)OC)(C(F)(F)F)O1)OCO3 (stereo unspecified)	.	.	.	/	89	98
COc1cc(/C=N/NP(=S)(c2ccccc2)c2ccccc2)ccc1O	.	.	.	.	82	.
O=C(c1ccc(-c2ccccc2)c(F)c1)C1CCCN(CCO)C1 (stereo unspecified)	/	.	/	/	/	/
COc1ccc(OC)c(CN2CCN(C(=O)COc3cccc(C)c3)CC2)c1	.	?	.	.	.	62
Cc1ccc2c(c1)CC1(CN2C)C(=O)NC(=O)N(c2ccccc2C)C1=O (stereo unspecified)	.	.	.	.	.	.
Fc1ccc(CCNCc2ccc(Cl)c(Cl)c2)cc1	.	.	.	.	.	96
O=C(COc1ccc(Br)cc1)N1CCN(Cc2ccncc2)CC1	.	.	.	.	63	83
COC(=O)c1cc2c(s1)=NC=NP=2(N1CCOCC1)N1CCOCC1	.	.	.	.	.	.
COc1ccc2[nH]c(C)c(CCN3CCC(=O)C(C)C3C)c2c1 (stereo unspecified)	.	/	.	/	51	89
CN1C(=O)C(Cc2c[nH]c3ccccc23)C(=O)N(C)C1=O	.	.	.	.	.	.
CCOC(=O)N(CC)c1ccc(C(O)(C(=O)OC)C(F)(F)F)cc1 (stereo unspecified)	.	.	.	.	.	64
CCCCn1c(O)c(C(C)=NCCCn2ccnc2)c(=O)[nH]c1=O	.	.	.	.	90	.
Cc1cccc(N2CCc3c2nc2ccccc2c3N)c1	.	/	.	.	65!	77!
